This is an account of results in PubChem BioAssay AID504329 (Southern Research Specialized Biocontainment Screening …, 2011).

Screen size: about 340,000 compounds; about 1,000 (0.29%) were called active. These entries were drawn from the full list. Results with a measured potency or affinity are listed apart. Values without a mark were called inactive. Cut-off read from the data, not from the text of the source: inconclusive = inhibition above about 27% without an active follow-up result; inactive = below that.

This assay is described as follows: H1N1 influenza NS1A inhibitors, functional cell based assay (AID 504329). Particulars: percent inhibition, at 12.5 µM, hits give high values.
For the molecule `CC(C)n1nnnc1SCC(=O)NNC(=O)C1CCCCC1`, the inhibition is -0.25%.
With `COC(=O)[C@@H]1C[C@@]2(O)[C@@H](O)[C@@H](O)[C@@H](O)C[C@H]2N1CC1CCCCC1` the figure was -4.19%; with `CCCCn1c(N)c(N(C(=O)CSc2nnnn2-c2ccccc2C)C2CCCC2)c(=O)[nH]c1=O`, -10.4%.
As for `CC1CC(C)CN(C(=O)COc2ccc([N+](=O)[O-])cc2Cl)C1` (stereo unspecified), the inhibition was 0.5%.
With `CSCCC(NC(=O)c1ccccc1)C(=O)OCC(=O)Nc1ccc(C)c(Cl)c1` (stereo unspecified) the figure was 0.6%; with `COc1ccc(OCc2nnc(SCC(N)=O)n2-c2ccccc2OC)cc1`, -0.95%; with `O=[N+]([O-])c1cc(Cl)c(O)c2ncccc12`, -6.45%.
Under `Oc1ccc(COCc2ccccc2)c2cccnc12` stands 22.4%; under `O=[N+]([O-])c1cc2c(cc1CN1CCN(c3ccccc3)CC1)OCO2`, 1.15%; under `Oc1ccc2ccccc2c1CN1CCN(c2ccccc2)CC1`, 0.87%.
With `c1ccc(N2CCN(Cc3ccnc4ccccc34)CC2)cc1` the figure was -0.44%.
With `O=S(=O)(c1ccc(Cl)cc1)N1CCN(Cc2ccc(O)c3ncccc23)CC1`, the inhibition is 19.8%.
With `COc1ccc(C2C(C(=O)Nc3cc(C)on3)c3ccccc3C(=O)N2C)cc1` (stereo unspecified) the figure was 7.42%.
Under `CCCCNS(=O)(=O)c1cc(-c2nn(C)c(=O)c3ccccc23)ccc1C` stands -6.29%.
Under `CC(=O)N1N=C(c2ccc(Br)cc2)OC12CCCC2` stands -0.33%.
`C=CCSc1nc(N)c(C(=O)Nc2ccccc2OC)cc1C(=O)Nc1ccccc1`: the inhibition was 6.7%.
For `COc1ccccc1NC(=O)c1c(N=Cc2c(O)ccc3ccccc23)cnn1C`, the inhibition was 15.2%.
With `Cc1cc(OCC(=O)OCC(=O)N2CCc3ccccc3C2)ccc1Cl` the figure was -4.55%; with `Cc1ccc(NN=C2C(=O)OC(C)(C)OC2=O)c(C)c1`, -14.3%; with `Cc1ccc(C2Nc3ccccc3NC3=C2C(=O)CC(C)(C)C3)c(O)c1` (stereo unspecified), -4.27%.
Under `O=C(c1ccccc1F)N1CCN(C(=O)C(c2ccccc2)c2ccccc2)CC1` stands 6.85%.
For `O=c1ccc(Cl)nn1-c1ccccc1`, the inhibition is -0.77%.
For `CSCCC(NC(=O)COc1ccccc1)C(=O)N1CCCCC1` (stereo unspecified), the inhibition is 0.87%.
Under `CC(=O)c1ccc(S(=O)(=O)NCCCC(=O)N(C)Cc2ccc3c(c2)OCO3)cc1` stands -23.5%; under `CCOC(=O)C(=O)Nc1cc(C)nn1-c1nc2ccccc2[nH]1`, 11.3%.
For the molecule `Cc1cc(NC(=O)CC#N)n(-c2nc3ccccc3[nH]2)n1`, the inhibition was -16.5%.

What is called inhibition is the drop in the measured response relative to a control, in per cent.
